Values without a mark were called inactive. Inconclusive results are not listed. Active and inactive are the calls of the source. Unless noted, calls follow the shape of the dose curve; as a rule, active = well fitted curve in the direction sought with a large enough effect in the repeat runs; inconclusive = weak or mixed curves; inactive = no such curve, though single readings can be large; an effect the other way counts as inactive or inconclusive.

The results in this text go back to PubChem BioAssay (Tox21).

The nature of experiment [1]: qHTS assay to test for compound auto fluorescence at 535 nm (green) in HEK293 cells (AID 720680).
Experiment [2] in a line: qHTS assay to test for compound auto fluorescence at 460 nm (blue) in HEK293 cell free culture (AID 720681). The procedure, abridged:
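Test compounds were pinned into cell-free culture medium (DMEM with 10% FBS) and fluorescence was read directly at Ex/Em 405/460 nm. Signals were expressed as fluorescence equivalents of triamterene, with DMSO vehicle as control.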
In general terms: qHTS replaces the single test concentration by a dilution series.

A short description of experiment [3]: qHTS assay to test for compound auto fluorescence at 535 nm (green) in HEK293 cell free culture (AID 720682). The procedure, abridged:
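Each library compound, or DMSO control, is added by pintool to medium alone, comprising DMEM and 10% FBS. Emission at 535 nm following 485 nm excitation is quantified against fluorescein.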

A short description of experiment [4]: qHTS assay to test for compound auto fluorescence at 590 nm (red) in HEK293 cell free culture (AID 720683). The procedure, abridged:
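Tox21 10K library compounds were pinned into cell-free DMEM with 10% FBS and fluorescence was read at excitation 540 nm. Activity is expressed as Rose Bengal sodium equivalency.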

The nature of experiment [5]: qHTS assay to test for compound auto fluorescence at 590 nm (red) in HepG2 cell free culture (AID 720684). The procedure, abridged:
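Readout: intrinsic compound fluorescence at 590 nm emission after 540 nm excitation, scaled to Rose Bengal sodium. Matrix was cell-free MEM with 10% FBS; DMSO vehicle wells served as control.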

The nature of experiment [6]: qHTS assay to test for compound auto fluorescence at 460 nm (blue) in HepG2 cell free culture (AID 720685). An outline of the steps: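 Cell-free plates of MEM plus 10% FBS received 23 nL compound or DMSO vehicle; blue-channel (405/460 nm) intensity scored against triamterene as reference fluorophore.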
A short description of experiment [7]: qHTS assay to test for compound auto fluorescence at 535 nm (green) in HepG2 cell free culture (AID 720686).
Experiment [8] in a line: qHTS assay to test for compound auto fluorescence at 460 nm (blue) in HepG2 cells (AID 720687). An outline of the steps:
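Cells (2,000/well in MEM with 10% FBS) attached overnight at 37 C, then were exposed to compound or DMSO for 1 hr at 37 C, 5% CO2. Fluorescence read at Ex/Em 405/460 nm, expressed as triamterene-equivalent signal.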

The target of experiment [9] is Glucocorticoid receptor (Homo sapiens) (UniProt P04150). The experiment is described as follows: qHTS assay to identify small molecule agonists of the glucocorticoid receptor (GR) signaling pathway (AID 720691; active = well fitted activation curve with a large enough effect in the signal ratio in the repeat runs, not every such curve was filed as active; the % refers to the signal ratio). An outline of the steps:
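Steps: seed GR-bla HeLa cells, incubate 4 h at 37 C/5% CO2; pin-transfer DMSO-dissolved compounds; incubate 18 h at 37 C; add LiveBLAzer B/G FRET substrate; after 2 h at room temperature, measure fluorescence.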

For experiment [10] the target is unchanged. Description: qHTS assay to identify small molecule antagonists of the glucocorticoid receptor (GR) signaling pathway (AID 720692; active = well fitted inhibition curve with a large enough effect in the signal ratio in the repeat runs, not every such curve was filed as active; the % refers to the signal ratio). The procedure, abridged:
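Antagonism was scored as loss of dexamethasone-driven (5 nM final) reporter signal in HeLa cells bearing a glucocorticoid response element–beta-lactamase construct, after 18 h compound exposure at 37 C and 2 h FRET substrate loading.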

The nature of experiment [11]: qHTS assay to identify small molecule antagonists of the glucocorticoid receptor (GR) signaling pathway - cell viability counter screen (AID 720693). Also: nearly all actives have a fitted effect of over 55% in size.
Experiment [12] in a line: qHTS assay for identifying genotoxic compounds that show differential cytotoxicity against isogenic chicken DT40 cell lines with known DNA damage response pathways - wild type cell line (AID 743012). Also: nearly all actives have a fitted effect of over 60% in size. Also: potency is read from the fitted curve at half-maximal effect. An outline of the steps:
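Cytotoxicity in repair-proficient parental chicken DT40 cells serves as the comparator for Rad54/Ku70- and Rev3-deficient lines. Cells were exposed to compounds for 40 h at 37 C/5% CO2, and ATP-based luminescence (CellTiter-Glo) measured viability.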

A short description of experiment [13]: qHTS assay for identifying genotoxic compounds that show differential cytotoxicity against isogenic chicken DT40 cell lines with known DNA damage response pathways - Rev3 mutant cell line (AID 743014). Also: nearly all actives have a fitted effect of over 55% in size. Also: potency is read from the fitted curve at half-maximal effect.
The nature of experiment [14]: qHTS assay for identifying genotoxic compounds that show differential cytotoxicity against isogenic chicken DT40 cell lines with known DNA damage response pathways - Rad54/Ku70 mutant cell line (AID 743015). Also: nearly all actives have a fitted effect of over 60% in size. Also: potency is read from the fitted curve at half-maximal effect.
Experiment [15] is described as follows: qHTS assay to identify small molecule antagonists of the androgen receptor (AR) signaling pathway - cell viability counter screen (AID 743033; also: nearly all actives have a fitted effect of over 45% in size).
Experiment [16] can be described thus: qHTS assay to identify small molecule antagonists of the androgen receptor (AR) signaling pathway using the MDA cell line - cell viability counter screen (AID 743041; also: nearly all actives have a fitted effect of over 45% in size). An outline of the steps: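 qHTS viability read-out; MDA-kb2 AR-luc; R1881-stimulated; 16 h exposure at 37C, 0% CO2; CellTiter-Fluor, 30 min; fluorescence intensity.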
For experiment [17], the target named is Androgen receptor (Homo sapiens) (UniProt P10275). The experiment is described as follows: qHTS assay to identify small molecule antagonists of the androgen receptor (AR) signaling pathway (AID 743035; active = well fitted inhibition curve with a large enough effect in the signal ratio in the repeat runs, not every such curve was filed as active; the % refers to the signal ratio). The procedure, abridged:
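Steps: seed AR-UAS-bla GripTite HEK293 cells, incubate 4 h at 37C; pin in test compound, then add agonist R1881; incubate 16 h at 37C; add LiveBLAzer B/G FRET substrate, 2 h at room temperature; read fluorescence.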

For experiment [18] the target is unchanged. Description: qHTS assay to identify small molecule agonists of the androgen receptor (AR) signaling pathway using the MDA cell line (AID 743040; also: nearly all actives have a fitted effect of over 20% in size). An outline of the steps: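 Agonist activity is measured as luciferase luminescence in human MDA-kb2 cells whose MMTV reporter responds to both AR and GR. Compounds in DMSO incubate 16 h at 37C, 0% CO2, and ONE-Glo is read after 30 min.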

Experiment [19] in a line: qHTS assay to identify small molecule antagonists of the thyroid receptor (TR) signaling pathway - cell viability counter screen (AID 743064). Also: nearly all actives have a fitted effect of over 50% in size. The procedure, abridged: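 CellTiter-Fluor readout, 30 min at 37 °C/5% CO2, following 23.5 h incubation of GH3.TRE-Luc cells with test compound and 1 nM T3 (final).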
Experiment [20] addresses Androgen receptor (Homo sapiens) (UniProt P10275). The experiment is described as follows: qHTS assay to identify small molecule agonists of the androgen receptor (AR) signaling pathway (AID 743036; active = well fitted activation curve with a large enough effect in the signal ratio in the repeat runs, with a control signal flat, not every such curve was filed as active; the % refers to the signal ratio). The procedure, abridged: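 Following a 4 h settling period, AR-UAS-bla HEK293 cells were dosed with compounds for 16 h at 37C. A 2 h room-temperature incubation with LiveBLAzer B/G FRET substrate preceded the fluorescence measurement.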

Sequence of Androgen receptor (Homo sapiens) (P10275 whole entry, looked up): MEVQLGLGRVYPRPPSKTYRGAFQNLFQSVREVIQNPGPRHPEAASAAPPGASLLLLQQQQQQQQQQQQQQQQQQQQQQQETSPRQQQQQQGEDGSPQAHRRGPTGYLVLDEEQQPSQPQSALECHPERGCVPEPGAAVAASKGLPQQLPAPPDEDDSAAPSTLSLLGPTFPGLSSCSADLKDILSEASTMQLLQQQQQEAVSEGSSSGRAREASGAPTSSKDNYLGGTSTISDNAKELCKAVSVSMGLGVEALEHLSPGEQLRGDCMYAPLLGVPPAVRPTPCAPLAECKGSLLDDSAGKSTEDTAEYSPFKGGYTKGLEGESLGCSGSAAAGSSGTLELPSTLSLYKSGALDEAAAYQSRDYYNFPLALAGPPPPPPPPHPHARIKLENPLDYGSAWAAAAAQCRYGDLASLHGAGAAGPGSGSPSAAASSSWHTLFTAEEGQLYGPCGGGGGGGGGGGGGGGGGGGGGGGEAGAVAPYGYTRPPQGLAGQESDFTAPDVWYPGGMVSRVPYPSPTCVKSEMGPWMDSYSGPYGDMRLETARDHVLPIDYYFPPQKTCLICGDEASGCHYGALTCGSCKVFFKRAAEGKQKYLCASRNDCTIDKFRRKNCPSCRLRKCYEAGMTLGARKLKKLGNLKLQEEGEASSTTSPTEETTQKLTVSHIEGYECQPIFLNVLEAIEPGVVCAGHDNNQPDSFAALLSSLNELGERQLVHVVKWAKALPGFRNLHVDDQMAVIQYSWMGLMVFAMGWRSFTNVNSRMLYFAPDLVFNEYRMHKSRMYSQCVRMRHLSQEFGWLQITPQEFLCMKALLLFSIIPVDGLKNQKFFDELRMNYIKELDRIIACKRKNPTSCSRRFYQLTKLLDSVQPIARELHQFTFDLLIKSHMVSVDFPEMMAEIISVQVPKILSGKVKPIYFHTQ
Sequence of Glucocorticoid receptor (Homo sapiens) (P04150 whole entry, looked up): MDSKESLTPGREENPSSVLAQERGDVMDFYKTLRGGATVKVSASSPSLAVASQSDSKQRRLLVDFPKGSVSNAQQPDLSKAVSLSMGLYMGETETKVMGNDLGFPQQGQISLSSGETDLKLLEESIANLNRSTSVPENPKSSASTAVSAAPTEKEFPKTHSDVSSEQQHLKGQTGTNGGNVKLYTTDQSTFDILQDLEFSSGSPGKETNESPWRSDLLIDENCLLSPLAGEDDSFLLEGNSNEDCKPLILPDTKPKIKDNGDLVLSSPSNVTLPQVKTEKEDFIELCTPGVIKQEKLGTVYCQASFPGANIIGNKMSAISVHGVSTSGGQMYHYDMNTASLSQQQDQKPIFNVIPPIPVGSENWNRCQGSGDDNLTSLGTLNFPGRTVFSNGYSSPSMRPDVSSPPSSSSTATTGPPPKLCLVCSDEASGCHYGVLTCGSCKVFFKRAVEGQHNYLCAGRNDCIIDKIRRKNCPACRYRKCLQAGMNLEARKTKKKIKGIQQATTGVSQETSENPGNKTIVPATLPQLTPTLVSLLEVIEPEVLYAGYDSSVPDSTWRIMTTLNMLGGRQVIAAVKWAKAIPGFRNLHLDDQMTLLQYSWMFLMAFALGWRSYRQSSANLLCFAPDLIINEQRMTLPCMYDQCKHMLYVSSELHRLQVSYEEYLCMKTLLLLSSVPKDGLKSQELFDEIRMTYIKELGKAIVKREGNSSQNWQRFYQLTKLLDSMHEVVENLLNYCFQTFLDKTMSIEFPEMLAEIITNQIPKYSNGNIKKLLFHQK

Turning to `COc1cc(OC)nc(NC(=O)NS(=O)(=O)c2ncccc2OCC(F)(F)F)n1`, the call in experiment [1], in [2], in experiment [3], in experiment [4], in experiment [5] and in experiment [6] was inactive. Moreover, the compound was called inactive in experiment [7], in experiment [8] and in experiment [9]. Besides, the Potency result in experiment [10], in experiment [11], in experiment [12], in [13], in [14] and in experiment [15] was “inactive” in each case. In addition, in [16], the Potency result is “inactive”.

On to `COc1ncc(F)c2nc(S(=O)(=O)Nc3c(F)cccc3F)nn12`, for which the compound was classed as inactive in experiment [1], in experiment [2], in experiment [3], in experiment [4], in experiment [5] and in [6]. Also, the compound was called inactive in experiment [7], in experiment [8] and in experiment [9]. Moreover, the Potency result in [10], in experiment [11], in experiment [12], in experiment [13], in experiment [14] and in experiment [15] was “inactive” in each case. Besides, the Potency entry in experiment [17], in [18] and in experiment [16] was “inactive” throughout.

`C=CC1CC=CCC1` (stereo unspecified): the outcome in experiment [1], in [2], in experiment [3], in experiment [4], in experiment [5] and in experiment [6] was inactive. Moreover, the compound was called inactive in experiment [7], in experiment [8] and in experiment [9]. Further, the Potency entry in experiment [10], in [11], in experiment [12], in [13], in experiment [14] and in [15] was “inactive” each time. For the same compound, the Potency entry in experiment [16] and in [19] was “inactive” throughout.

Regarding `Nc1cc2c3c(c1)C(c1ccccc1)=N[C@@H](NC(=O)c1cccnc1)C(=O)N3CC2`, the call in experiment [1], in [2], in experiment [3], in experiment [4], in experiment [5] and in experiment [6] was inactive. Further, the compound was called inactive in [7], in [8] and in experiment [9]. Moreover, the Potency result in experiment [10], in experiment [11], in experiment [12], in experiment [13], in [14] and in experiment [15] was “inactive” throughout. Also, the Potency entry in experiment [16] and in experiment [19] was “inactive” in each case.

For the compound `CNNC`, the compound was classed as inactive in [1], in experiment [2], in experiment [3], in experiment [4], in experiment [5] and in experiment [6]. For the same compound, the compound was classed as inactive in experiment [7], in [8] and in experiment [9]. Moreover, the Potency entry in experiment [10], in [11], in [12], in experiment [13], in experiment [14] and in experiment [15] was “inactive” each time. The Potency result in experiment [16] and in experiment [19] was “inactive” each time.

With `CCOP(=S)(OCC)Oc1cc(-c2ccccc2)on1`, the compound was classed as inactive in [1], in experiment [2], in experiment [3], in experiment [4], in [5] and in [6]. The compound was classed as inactive in experiment [7], in experiment [8] and in experiment [9]. The Potency result in experiment [10], in experiment [11], in [15] and in experiment [16] was “inactive” each time. For the same compound, the results for the Potency in experiment [12], in [13] and in [14] were 68.6 µM (active), 61.1 µM (active) and 68.6 µM (active), respectively.

With `COC(=O)C(c1ccccc1)C1CCCCN1` (stereo unspecified), the compound was classed as inactive in experiment [1], in [2], in [3], in [4], in experiment [5] and in [6]. Further, the compound was classed as inactive in [7], in [8], in experiment [9] and in experiment [20]. The Potency entry in experiment [10], in experiment [11], in [12], in experiment [13], in experiment [14] and in experiment [15] was “inactive” each time. Besides, the Potency entry in experiment [17], in experiment [18], in [16] and in experiment [19] was “inactive” each time.

For `c1cc2c(c(N3CCNCC3)c1)OCCO2`, the compound was called inactive in experiment [1], in [2], in experiment [3], in experiment [4], in experiment [5] and in experiment [6]. Also, the result in [7], in experiment [8], in experiment [9] and in experiment [20] was inactive. In addition, the Potency result in [10], in [11], in experiment [12], in experiment [13], in [14] and in experiment [15] was “inactive” throughout. The Potency result in experiment [17], in experiment [18], in experiment [16] and in experiment [19] was “inactive” each time.
